# Experimental data: the OligoGym collection
# Target: NAT9
# Test: pooled miR-30 sensor sort-seq; sequence = guide strand
# Settings: shRNA
# Further: reference of the scale not given here.
row,Sequence,sensor-assay potency score (higher = more potent)
1,TAGATCTGTGAGGAAGAGGTTC,-0.334
2,TTCATCCACTCGTGGTACCTGC,-1.04
3,TGAAGGTACACTTGTCTGCATC,-1.11
4,ACACTTGTCTGCATCTTCCTGC,0.498
5,TGAAGTTTCTGGAACATCCGGA,0.756
6,TCTGATTTCATCCACTCGTGGT,-0.312
7,TCAAACGCTGCAGCTCCTCTGA,-0.784
8,TTGTCTGCATCTTCCTGCCAGC,-1.08
9,TTGTTCACATGCAGTCTGCTGT,-0.324
10,ATCCACTCGTGGTACCTGCTGG,-0.384
11,TAAGGCTTCTCTTCCACGTGGC,0.678
12,TACACTTGTCTGCATCTTCCTG,-0.99

# Target: NBPF1
# Test: as above
# Settings: shRNA
row,Sequence,sensor-assay potency score (higher = more potent)
1,TCTTCGTTGATCTTCTTCCCCT,-0.277
2,TTTTCTTCGTTGATCTTCTTCC,-0.0891
3,TTGATTTCTAAAATGTTCGTCT,0.0571
4,TAAAATGTTCGTCTCTGCCTTC,-0.476
5,TTATGAGGTCTTCGCACTCTTC,-1.54
6,TTGGTCTTCTTCCTCTTCCTGG,-0.175
7,TTCGTCTCTGCCTTCTCGCTGG,0.0322
8,TTTATGAGGTCTTCGCACTCTT,0.0563
9,TTCGTTGATCTTCTTCCCCTTC,-0.152
